Where “and” joins values, the source holds several entries; their conditions need not be identical. Identical values can stand only once. The campaign covered roughly 5,500 compounds. About 2,000 (36%) were called active. About 18% were inconclusive and are not listed. Cut-off read from the data, not from the text of the source: active = normalized growth mostly below about 0.91 (no sharp cut-off); inconclusive = no clear call, values can overlap the other calls; inactive = mostly above about 0.92. Some of the results follow.
Assay: chemical genetic growth profiling, strain panel (AID 1159580);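 note: tested at 20 µM; growth read once vehicle control cultures reached saturation at 30 °C; 1 = growth at the plate median or of vehicle wells; lower values mean less growth of the strain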
Details: growth OD

Measured: normalized growth

CC1=C(/C=C/C(C)=C/C=C/C(C)=C/C(=O)O)C(C)(C)CCC1
active: S. cerevisiae deletion strains, locus YLR262C, strain YPT6 (second series), stronger effect = lower value 0.827 | S. cerevisiae deletion strains, locus YOR083W, strain WHI5, stronger effect = lower value 0.883
inactive: S. cerevisiae deletion strains, locus YJR075W, strain HOC1, stronger effect = lower value 1.01 | S. cerevisiae deletion strains, locus YKL009W, strain mrt4, stronger effect = lower value 0.992 | S. cerevisiae deletion strains, locus YKL068W, stronger effect = lower value 1.02 | S. cerevisiae deletion strains, locus YKL085W, strain MDH1 (second series), stronger effect = lower value 1.02 | S. cerevisiae deletion strains, locus YKL085W, strain MDH1, stronger effect = lower value 1.02 | S. cerevisiae deletion strains, locus YKL160W, strain elf1, stronger effect = lower value 0.93 | S. cerevisiae deletion strains, locus YKL190W, strain CNB1, stronger effect = lower value 1.01 | S. cerevisiae deletion strains, locus YKR001C, strain vps1, stronger effect = lower value 1.02 | S. cerevisiae deletion strains, locus YKR026C, strain gcn3, stronger effect = lower value 1.01 | S. cerevisiae deletion strains, locus YKR091W, strain srl3, stronger effect = lower value 1.01 | S. cerevisiae deletion strains, locus YLL001W, strain dnm1, stronger effect = lower value 0.963 | S. cerevisiae deletion strains, locus YLL026W, stronger effect = lower value 0.996 | S. cerevisiae deletion strains, locus YLL041C, strain sdh2, stronger effect = lower value 1.02 | S. cerevisiae deletion strains, locus YLR027C, strain aat2, stronger effect = lower value 0.966 | S. cerevisiae deletion strains, locus YLR039C, strain RIC1, stronger effect = lower value 0.945 | S. cerevisiae deletion strains, locus YLR058C, strain SHM2, stronger effect = lower value 1.01 | S. cerevisiae deletion strains, locus YLR102C, strain apc9, stronger effect = lower value 1.04 | S. cerevisiae deletion strains, locus YLR113W, strain HOG1, stronger effect = lower value 0.978 | S. cerevisiae deletion strains, locus YLR221C, strain rsa3, stronger effect = lower value 0.982 | S. cerevisiae deletion strains, locus YLR258W, strain gsy2, stronger effect = lower value 0.972 | S. cerevisiae deletion strains, locus YLR262C, strain YPT6, stronger effect = lower value 0.93 | S. cerevisiae deletion strains, locus YLR268W, strain sec22, stronger effect = lower value 1 | S. cerevisiae deletion strains, locus YLR320W, strain mms22, stronger effect = lower value 0.935 | S. cerevisiae deletion strains, locus YLR330W, strain CHS5, stronger effect = lower value 1.01 | S. cerevisiae deletion strains, locus YLR342W, strain FKS1 (second series), stronger effect = lower value 1.02 | S. cerevisiae deletion strains, locus YLR342W, strain FKS1, stronger effect = lower value 0.922 | S. cerevisiae deletion strains, locus YLR357W, strain rsc2, stronger effect = lower value 0.94 | S. cerevisiae deletion strains, locus YLR370C, strain arc18, stronger effect = lower value 0.989 | S. cerevisiae deletion strains, locus YLR371W, strain rom2, stronger effect = lower value 1.03 | S. cerevisiae deletion strains, locus YLR384C, strain iki3, stronger effect = lower value 0.995 | S. cerevisiae deletion strains, locus YLR418C, strain cdc73, stronger effect = lower value 1.05 | S. cerevisiae deletion strains, locus YML016C, strain PPZ1, stronger effect = lower value 1.01 | S. cerevisiae deletion strains, locus YML032C, strain rad52, stronger effect = lower value 1.03 | S. cerevisiae deletion strains, locus YML120C, strain ndi1, stronger effect = lower value 1.01 | S. cerevisiae deletion strains, locus YML124C, strain tub3, stronger effect = lower value 1.03 | S. cerevisiae deletion strains, locus YMR058W, strain fet3, stronger effect = lower value 0.948 | S. cerevisiae deletion strains, locus YMR078C, strain ctf18, stronger effect = lower value 1.04 | S. cerevisiae deletion strains, locus YMR125W, strain sto1, stronger effect = lower value 1 | S. cerevisiae deletion strains, locus YMR129W, stronger effect = lower value 1 | S. cerevisiae deletion strains, locus YMR205C, strain PFK2, stronger effect = lower value 0.965 | S. cerevisiae deletion strains, locus YMR223W, strain ubp8, stronger effect = lower value 1.02 | S. cerevisiae deletion strains, locus YMR231W, strain pep5, stronger effect = lower value 1.01 | S. cerevisiae deletion strains, locus YMR263W, strain SAP30, stronger effect = lower value 1 and 0.999 | S. cerevisiae deletion strains, locus YMR307W, strain GAS1, stronger effect = lower value 1.02 | S. cerevisiae deletion strains, locus YNL067W, strain RPL9B, stronger effect = lower value 1 | S. cerevisiae deletion strains, locus YNL071W, strain lat1, stronger effect = lower value 0.957 | S. cerevisiae deletion strains, locus YNL128W, strain TEP1, stronger effect = lower value 1.02 | S. cerevisiae deletion strains, locus YNL153C, strain GIM3, stronger effect = lower value 1.01 | S. cerevisiae deletion strains, locus YNL175C, strain NOP13, stronger effect = lower value 1.05 | S. cerevisiae deletion strains, locus YNL183C, strain NPR1, stronger effect = lower value 0.905 | S. cerevisiae deletion strains, locus YNL197C, strain WHI3, stronger effect = lower value 1.04 | S. cerevisiae deletion strains, locus YNL209W, strain ssb2, stronger effect = lower value 0.973 | S. cerevisiae deletion strains, locus YNL224C, strain SQS1, stronger effect = lower value 1.03 | S. cerevisiae deletion strains, locus YNL233W, strain BNI4, stronger effect = lower value 1.01 | S. cerevisiae deletion strains, locus YNL248C, strain rpa49, stronger effect = lower value 0.955 | S. cerevisiae deletion strains, locus YNL250W, strain rad50, stronger effect = lower value 1.03 | S. cerevisiae deletion strains, locus YNL271C, strain bni1, stronger effect = lower value 1.03 | S. cerevisiae deletion strains, locus YNL298W, strain CLA4, stronger effect = lower value 1.03 | S. cerevisiae deletion strains, locus YNL307C, strain MCK1, stronger effect = lower value 1.01 | S. cerevisiae deletion strains, locus YNL322C, strain KRE1 (second series), stronger effect = lower value 0.989 | S. cerevisiae deletion strains, locus YNL322C, strain KRE1, stronger effect = lower value 1.01 and 1 | S. cerevisiae deletion strains, locus YNR049C, strain mso1, stronger effect = lower value 1.01 | S. cerevisiae deletion strains, locus YNR052C, strain pop2, stronger effect = lower value 1.04 | S. cerevisiae deletion strains, locus YOL006C, strain TOP1, stronger effect = lower value 1.04 | S. cerevisiae deletion strains, locus YOL012C, strain htz1 1.82 | S. cerevisiae deletion strains, locus YOL147C, strain pex11, stronger effect = lower value 1.03 | S. cerevisiae deletion strains, locus YOR001W, strain rrp6, stronger effect = lower value 0.978 | S. cerevisiae deletion strains, locus YOR061W, strain CKA2, stronger effect = lower value 1.01 | S. cerevisiae deletion strains, locus YOR069W, strain VPS5, stronger effect = lower value 1.01 | S. cerevisiae deletion strains, locus YOR070C, strain gyp1, stronger effect = lower value 0.975 | S. cerevisiae deletion strains, locus YOR080W, strain dia2, stronger effect = lower value 0.999 | S. cerevisiae deletion strains, locus YOR083W, strain WHI5 (second series), stronger effect = lower value 1.02 | S. cerevisiae deletion strains, locus YOR106W, strain vam3, stronger effect = lower value 0.935 | S. cerevisiae deletion strains, locus YOR136W, strain idh2, stronger effect = lower value 1.04 | S. cerevisiae deletion strains, locus YOR144C, strain elg1, stronger effect = lower value 1.04 | S. cerevisiae deletion strains, locus YOR184W, strain ser1, stronger effect = lower value 1.03 | S. cerevisiae deletion strains, locus YOR231W, strain MKK1, stronger effect = lower value 0.992 | S. cerevisiae deletion strains, locus YOR265W, strain rbl2, stronger effect = lower value 1.01 | S. cerevisiae deletion strains, locus YOR270C, strain vph1, stronger effect = lower value 0.926 | S. cerevisiae deletion strains, locus YOR290C, strain snf2, stronger effect = lower value 0.952 | S. cerevisiae deletion strains, locus YOR316C, strain cot1, stronger effect = lower value 1.02 | S. cerevisiae deletion strains, locus YPL051W, strain arl3, stronger effect = lower value 0.932 | S. cerevisiae deletion strains, locus YPL055C, strain LGE1, stronger effect = lower value 1.01 and 0.999 | S. cerevisiae deletion strains, locus YPL078C, strain atp4, stronger effect = lower value 0.943 | S. cerevisiae deletion strains, locus YPL106C, strain sse1, stronger effect = lower value 0.987 | S. cerevisiae deletion strains, locus YPL240C, strain hsp82, stronger effect = lower value 0.992 | S. cerevisiae deletion strains, locus YPL241C, strain CIN2, stronger effect = lower value 1.01 | S. cerevisiae deletion strains, locus YPL256C, strain CLN2, stronger effect = lower value 1.04 | S. cerevisiae deletion strains, locus YPR119W, strain clb2, stronger effect = lower value 1.03 | S. cerevisiae deletion strains, locus YPR141C, strain kar3, stronger effect = lower value 1.05 | S. cerevisiae deletion strains, locus YPR163C, strain tif3, stronger effect = lower value 1.04 | S. cerevisiae deletion strains, locus YPR167C, strain met16, stronger effect = lower value 1.03 | S. cerevisiae deletion strains, strain wtn01, stronger effect = lower value 1.04 | S. cerevisiae strains, strain wild type, stronger effect = lower value 1

— PubChem BioAssay AID1159580 (chemical genetic matrix, 2015)
